Several values for one entry are separate records, joined by “and”; a condition that tells them apart may be missing. Equal values may be shown once. Inconclusive results are not listed. Activity calls are given as the source filed them. Calls come from the whole dose curve; as a rule, active = well fitted curve in the direction sought with a large enough effect in the repeat runs; inconclusive = weak or mixed curves; inactive = no such curve, though single readings can be large; an effect the other way counts as inactive or inconclusive.
Assays:
[1] = Caspase-3/7 induction in CHO-K1 cells by small molecules, qHTS cell viability counter screen (AID 1346979); note: nearly all actives have a fitted effect of over 35% in size
Outline: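 Multiplexed with Caspase-Glo 3/7 in CHO-K1 cells, this counter screen added CellTiter-Fluor after 16hr of compound exposure and recorded fluorescence 1hr later.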

[2] = Caspase-3/7 induction in CHO-K1 cells by small molecules, qHTS assay (AID 1346980); note: nearly all actives have a fitted effect of over 15% in size
Outline: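 Wild-type cells were seeded at 1,500 per well and settled 5 hr at 37 C, 5% CO2, then exposed to DMSO-dissolved compounds for 17 hr. Caspase-Glo 3/7 reagent was added, and luminescence was read after 30min at room temperature.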

[3] = Caspase-3/7 induction in HepG2 cells by small molecules, qHTS cell viability counter screen (AID 1346981); note: nearly all actives have a fitted effect of over 30% in size; for activity change, negative = cytotoxicity: series mostly up to about 92 µM
Outline: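 Fluorescence read-out of live-cell protease activity (CellTiter-Fluor) after 1 hr with reagent. This was measured in the same wells as the caspase-3/7 luminescence, on HepG2 cells exposed to DMSO-dissolved compounds for 16 hr at 37 C.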

[4] = target: Nuclear receptor subfamily 1 group I member 2 (Homo sapiens) (UniProt O75469); experiment: Human pregnane X receptor (PXR) small molecule agonists, qHTS assay (AID 1346982); note: nearly all actives have a fitted effect of over 35% in size
Nuclear receptor subfamily 1 group I member 2 (Homo sapiens), sequence (O75469 whole entry, looked up): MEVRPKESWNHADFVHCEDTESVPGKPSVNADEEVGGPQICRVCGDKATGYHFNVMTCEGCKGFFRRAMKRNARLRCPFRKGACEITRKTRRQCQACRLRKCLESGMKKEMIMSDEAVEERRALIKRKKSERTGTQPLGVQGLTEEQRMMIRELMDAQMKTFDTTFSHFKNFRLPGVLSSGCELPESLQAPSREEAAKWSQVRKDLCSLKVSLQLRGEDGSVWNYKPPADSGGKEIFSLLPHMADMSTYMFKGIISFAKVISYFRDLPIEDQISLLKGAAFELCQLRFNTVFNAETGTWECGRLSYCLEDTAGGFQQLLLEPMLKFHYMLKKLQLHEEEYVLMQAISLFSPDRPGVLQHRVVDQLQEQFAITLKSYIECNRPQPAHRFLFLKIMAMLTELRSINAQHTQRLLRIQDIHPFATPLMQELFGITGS
Outline: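 HepG2 PXR-Luc reporter line, 5% charcoal-stripped FBS; 5 hr pre-incubation, compound (DMSO) 24 hr at 37 C/5% CO2; ONE-Glo 30 min RT; luminescence read-out.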

[5] = target: Cytochrome P450 2D6 (Homo sapiens) (UniProt P10635); experiment: Cytochrome P450 Family 2 Subfamily D Member 6 (CYP2D6) small molecule antagonists: luciferase reporter qHTS assay (AID 1671196); note: nearly all actives have a fitted effect of over 50% in size; for activity change, negative = inhibition: series mostly up to about 120 µM
Cytochrome P450 2D6 (Homo sapiens), sequence (P10635 whole entry, looked up): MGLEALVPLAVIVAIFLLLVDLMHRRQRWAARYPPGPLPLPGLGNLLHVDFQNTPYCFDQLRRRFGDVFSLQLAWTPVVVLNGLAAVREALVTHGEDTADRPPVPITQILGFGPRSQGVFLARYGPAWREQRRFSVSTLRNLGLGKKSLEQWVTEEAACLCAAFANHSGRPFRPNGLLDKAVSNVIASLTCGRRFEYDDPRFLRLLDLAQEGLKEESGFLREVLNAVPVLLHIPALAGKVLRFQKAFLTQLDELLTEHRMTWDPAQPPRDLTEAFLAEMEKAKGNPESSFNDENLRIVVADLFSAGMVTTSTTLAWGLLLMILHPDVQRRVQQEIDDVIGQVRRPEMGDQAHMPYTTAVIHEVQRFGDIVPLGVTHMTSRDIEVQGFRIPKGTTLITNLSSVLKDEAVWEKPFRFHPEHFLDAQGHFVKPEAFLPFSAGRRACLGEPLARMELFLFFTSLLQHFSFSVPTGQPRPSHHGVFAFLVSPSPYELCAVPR
Outline: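 Luminogenic proluciferin substrate, CYP2D6 enzyme; 10 min RT preincubation with compound, NADPH regeneration system added, 1 h RT. Stop/detection reagent, 20 min RT, luminescence read (RLU). Signal proportional to CYP activity.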

[6] = target: Cytochrome P450 2C19 (Homo sapiens) (UniProt P33261); experiment: Cytochrome P450 Family 2 Subfamily C Member 19 (CYP2C19) small molecule antagonists: luciferase reporter qHTS assay (AID 1671197); note: nearly all actives have a fitted effect of over 65% in size; for activity change, negative = inhibition: series mostly up to about 120 µM
Cytochrome P450 2C19 (Homo sapiens), sequence (P33261 whole entry, looked up): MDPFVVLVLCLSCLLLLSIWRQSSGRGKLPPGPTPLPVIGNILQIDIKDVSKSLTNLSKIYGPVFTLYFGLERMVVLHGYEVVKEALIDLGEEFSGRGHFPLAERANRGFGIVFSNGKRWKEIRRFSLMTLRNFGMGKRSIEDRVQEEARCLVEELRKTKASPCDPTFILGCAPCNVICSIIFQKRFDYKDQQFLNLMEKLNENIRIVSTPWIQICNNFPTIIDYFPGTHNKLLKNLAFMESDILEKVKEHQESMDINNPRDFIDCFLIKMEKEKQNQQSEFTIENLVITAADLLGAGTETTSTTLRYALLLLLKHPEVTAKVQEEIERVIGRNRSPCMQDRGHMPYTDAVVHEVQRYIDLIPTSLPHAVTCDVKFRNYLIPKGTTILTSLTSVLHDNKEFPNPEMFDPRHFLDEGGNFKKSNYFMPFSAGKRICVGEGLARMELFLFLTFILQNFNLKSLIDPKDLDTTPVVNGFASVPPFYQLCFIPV
Outline: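 Light output is proportional to CYP2C19 activity: proluciferin substrate is converted to luciferin, then detected by a luciferin detection reagent that also stops the 1 h, 37C NADPH-driven reaction. Ketoconazole serves as positive control.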

[7] = target: Cytochrome P450 2C9 (Homo sapiens) (UniProt P11712); experiment: Cytochrome P450 Family 2 Subfamily C Member 9 (CYP2C9) small molecule antagonists: luciferase reporter qHTS assay (AID 1671198); note: nearly all actives have a fitted effect of over 50% in size; for activity change, negative = inhibition: series mostly up to about 120 µM
Cytochrome P450 2C9 (Homo sapiens), sequence (P11712 whole entry, looked up): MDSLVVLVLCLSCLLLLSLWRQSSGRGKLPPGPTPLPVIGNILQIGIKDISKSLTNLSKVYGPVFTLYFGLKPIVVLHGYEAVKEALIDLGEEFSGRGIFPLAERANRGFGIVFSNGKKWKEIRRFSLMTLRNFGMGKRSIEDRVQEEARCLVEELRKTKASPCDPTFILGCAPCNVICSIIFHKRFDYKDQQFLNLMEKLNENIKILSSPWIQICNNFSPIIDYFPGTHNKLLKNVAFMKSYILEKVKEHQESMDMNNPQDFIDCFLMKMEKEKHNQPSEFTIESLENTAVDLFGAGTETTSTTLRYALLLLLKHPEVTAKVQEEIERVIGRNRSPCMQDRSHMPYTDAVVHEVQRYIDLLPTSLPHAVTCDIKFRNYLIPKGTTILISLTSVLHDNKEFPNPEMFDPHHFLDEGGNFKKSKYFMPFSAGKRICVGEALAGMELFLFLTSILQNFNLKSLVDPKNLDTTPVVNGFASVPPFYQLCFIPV
Outline: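 CYP2C9 activity was measured with a P450-Glo proluciferin substrate. Enzyme–substrate mix was held with compound for 10 min at room temperature, then NADPH regeneration solution was added for 1 h at 37C. Luciferin product was read as luminescence.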

[8] = target: Cytochrome P450 1A2 (Homo sapiens) (UniProt P05177); experiment: Cytochrome P450 Family 1 Subfamily A Member 2 (CYP1A2) small molecule antagonists: luciferase reporter qHTS assay (AID 1671199); note: nearly all actives have a fitted effect of over 50% in size; for activity change, negative = inhibition: series mostly up to about 120 µM
Cytochrome P450 1A2 (Homo sapiens), sequence (P05177 whole entry, looked up): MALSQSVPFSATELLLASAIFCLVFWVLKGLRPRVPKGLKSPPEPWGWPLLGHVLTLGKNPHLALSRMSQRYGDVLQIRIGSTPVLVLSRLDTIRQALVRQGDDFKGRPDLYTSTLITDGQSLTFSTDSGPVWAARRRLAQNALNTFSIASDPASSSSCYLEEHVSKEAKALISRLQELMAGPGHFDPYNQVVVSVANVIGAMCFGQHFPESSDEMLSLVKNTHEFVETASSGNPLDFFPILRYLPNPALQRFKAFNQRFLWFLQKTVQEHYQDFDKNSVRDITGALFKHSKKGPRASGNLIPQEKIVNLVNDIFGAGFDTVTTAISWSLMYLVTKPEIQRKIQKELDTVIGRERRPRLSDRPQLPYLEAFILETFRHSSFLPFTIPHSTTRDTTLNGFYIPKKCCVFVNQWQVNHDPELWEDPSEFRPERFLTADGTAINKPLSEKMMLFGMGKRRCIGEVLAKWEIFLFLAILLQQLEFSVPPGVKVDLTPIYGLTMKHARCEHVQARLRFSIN
Outline: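 Luminescence readout (relative luminescence units) after luciferin detection reagent, 20 min RT. Preceded by 1 h room-temperature CYP1A2 reaction with NADPH regeneration solution following 10 min compound preincubation with enzyme and proluciferin substrate. Furafylline positive control.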

[9] = target: Voltage-gated inwardly rectifying potassium channel KCNH2 (Homo sapiens) (UniProt Q12809); experiment: Human Ether-a-go-go-Related Gene (hERG) channel small molecule antagonists: fluorescence cell-based qHTS assay (AID 1671200); note: nearly all actives have a fitted effect of over 50% in size;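 for activity change, negative = inhibition: hERG-expressing U2OS cells given a thallium stimulus after FluxOR II dye loading; series mostly up to about 77 µM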
Voltage-gated inwardly rectifying potassium channel KCNH2 (Homo sapiens), sequence (Q12809 whole entry, looked up): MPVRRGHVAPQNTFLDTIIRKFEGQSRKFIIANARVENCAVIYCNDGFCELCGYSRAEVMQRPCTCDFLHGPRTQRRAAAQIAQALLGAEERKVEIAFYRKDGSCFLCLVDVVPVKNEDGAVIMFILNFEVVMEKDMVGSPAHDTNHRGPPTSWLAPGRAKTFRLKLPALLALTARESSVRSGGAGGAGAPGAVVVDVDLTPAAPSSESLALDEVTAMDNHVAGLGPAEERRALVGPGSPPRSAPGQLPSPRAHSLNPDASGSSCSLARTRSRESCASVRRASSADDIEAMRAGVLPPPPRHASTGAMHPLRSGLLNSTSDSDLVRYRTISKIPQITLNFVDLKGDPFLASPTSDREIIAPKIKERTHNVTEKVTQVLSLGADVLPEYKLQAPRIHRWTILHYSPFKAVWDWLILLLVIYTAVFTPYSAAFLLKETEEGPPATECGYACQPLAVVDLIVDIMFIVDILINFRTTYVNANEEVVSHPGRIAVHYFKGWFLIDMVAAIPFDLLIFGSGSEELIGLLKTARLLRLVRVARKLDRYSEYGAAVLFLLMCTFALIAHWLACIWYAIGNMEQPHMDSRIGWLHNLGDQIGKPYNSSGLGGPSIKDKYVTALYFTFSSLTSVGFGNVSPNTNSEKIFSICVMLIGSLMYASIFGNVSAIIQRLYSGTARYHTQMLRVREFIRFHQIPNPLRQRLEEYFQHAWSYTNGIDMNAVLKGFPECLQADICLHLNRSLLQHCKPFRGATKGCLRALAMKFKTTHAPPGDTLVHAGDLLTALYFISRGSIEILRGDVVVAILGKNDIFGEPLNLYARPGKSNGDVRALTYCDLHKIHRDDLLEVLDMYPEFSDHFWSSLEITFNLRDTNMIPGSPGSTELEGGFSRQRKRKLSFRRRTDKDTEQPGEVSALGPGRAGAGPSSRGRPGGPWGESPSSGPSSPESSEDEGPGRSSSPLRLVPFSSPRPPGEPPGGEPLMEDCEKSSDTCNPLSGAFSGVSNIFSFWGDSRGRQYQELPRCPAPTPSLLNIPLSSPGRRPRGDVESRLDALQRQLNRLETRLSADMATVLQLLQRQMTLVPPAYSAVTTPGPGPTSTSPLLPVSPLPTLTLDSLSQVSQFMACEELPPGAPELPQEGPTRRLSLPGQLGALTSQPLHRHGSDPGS
Outline: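 Cell line hERG-U2OS; dye FluxOR II, 1 h RT dark; Tl+ stimulus; ex 480/em 540 nm, read each second for 2 min.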

[10] = target: Cytochrome P450 3A4 (Homo sapiens) (UniProt P08684); experiment: Cytochrome P450 Family 3 Subfamily A Member 4 (CYP3A4) small molecule antagonists: luciferase reporter qHTS assay (AID 1671201); note: nearly all actives have a fitted effect of over 50% in size; for activity change, negative = inhibition: series mostly up to about 120 µM
Cytochrome P450 3A4 (Homo sapiens), sequence (P08684 whole entry, looked up): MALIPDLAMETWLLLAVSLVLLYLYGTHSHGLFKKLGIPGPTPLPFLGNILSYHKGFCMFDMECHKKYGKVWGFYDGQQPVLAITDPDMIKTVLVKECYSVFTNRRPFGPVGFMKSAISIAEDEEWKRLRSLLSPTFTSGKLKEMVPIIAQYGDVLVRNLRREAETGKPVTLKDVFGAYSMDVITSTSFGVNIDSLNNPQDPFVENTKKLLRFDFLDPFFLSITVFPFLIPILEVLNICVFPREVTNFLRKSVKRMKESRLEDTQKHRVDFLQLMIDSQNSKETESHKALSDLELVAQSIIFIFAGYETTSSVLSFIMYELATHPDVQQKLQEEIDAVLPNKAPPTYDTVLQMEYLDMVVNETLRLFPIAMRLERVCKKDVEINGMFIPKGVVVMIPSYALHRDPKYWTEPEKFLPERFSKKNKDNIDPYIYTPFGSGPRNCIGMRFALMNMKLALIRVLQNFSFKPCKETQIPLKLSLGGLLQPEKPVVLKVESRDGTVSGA
Outline: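 Room-temperature assay throughout: 10 min compound–enzyme/substrate preincubation, 1 h reaction after NADPH regeneration solution, 20 min detection. Luciferin formed from proluciferin substrate is quantified by luminescence.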
% is set by controls: 0 for no effect and ±100 for the full control effect; potency is the fitted concentration of half-maximal effect.

O=c1cccc[nH]1
inactive: Potency [1] | Potency [2] | Potency [3] | Potency [4] | Potency [5] | Potency [6] | Potency [7] | Potency [8] | Potency [9] | Potency [10]

CC1(C)COCN1
inactive: Potency [1] | Potency [2] | Potency [3] | Potency [4] | Potency [5] | Potency [6] | Potency [7] | Potency [9] | Potency [10]

COc1nccnc1CC(C)C
inactive: Potency [1] | Potency [2] | Potency [3] | Potency [4] | Potency [5] | Potency [6] | Potency [7] | Potency [9] | Potency [10]

C[Si](C)(C)Cl
inactive: Potency [1] | Potency [2] | Potency [3] | Potency [4] | Potency [5] | Potency [6] | Potency [7] | Potency [9] | Potency [10]

CC1(C)C(=O)N(CO)C(=O)N1CO
inactive: Potency [1] | Potency [2] | Potency [3] | Potency [4] | Potency [5] | Potency [6] | Potency [7] | Potency [9] | Potency [10]

O=CC1CC1
inactive: Potency [1] | Potency [2] | Potency [3] | Potency [4] | Potency [5] | Potency [6] | Potency [7] | Potency [8] | Potency [9] | Potency [10]

COC(=O)CC(C)CCC=C(C)C (stereo not given)
inactive: Potency [1] | Potency [2] | Potency [3] | Potency [4] | Potency [5] | Potency [6] | Potency [7] | Potency [9] | Potency [10]

Cc1cc(=O)[nH]c(=O)[nH]1
inactive: Potency [1] | Potency [2] | Potency [3] | Potency [4] | Potency [5] | Potency [6] | Potency [7] | Potency [8] | Potency [9] | Potency [10]

COc1cccc(O)c1
inactive: Potency [1] | Potency [2] | Potency [3] | Potency [4] | Potency [5] | Potency [6] | Potency [7] | Potency [9] | Potency [10]

C/C=C/CO
inactive: Potency [1] | Potency [2] | Potency [3] | Potency [4] | Potency [5] | Potency [6] | Potency [7] | Potency [9] | Potency [10]

CCN=c1cc2oc3cc(NCC)c(C)cc3c(-c3ccccc3C(=O)OCC)c-2cc1C
inactive: Potency [8]
active: Potency [1] 965 nM and 611 nM | Potency [2] 43.1 µM and 48.6 µM | Potency [3] 2.72 µM and 7.7 µM | Potency [4] 2.42 µM and 1.72 µM | Potency [5] 17.8 µM and 20 µM | Potency [6] 7.94 µM and 10 µM | Potency [7] 7.94 µM and 12.6 µM | Potency [9] 2.45 µM and 2.19 µM | Potency [10] 999 nM and 2 µM

CCN1CCN(c2cc(-c3ccc(F)cc3)c3c(n2)CCCCCC3)CC1
inactive: activity change, negative = cytotoxicity [1] 0.368% [at 19 µM] | caspase-3/7 activation [2] 1.46% [at 19 µM] | activity change, negative = cytotoxicity [3] -1.31% [at 19 µM] | activation [4] -23.7% [at 19 µM] | activity change, negative = inhibition [6] -2.56% [at 23.6 µM] | activity change, negative = inhibition [7] -5.46% [at 23.6 µM]
active: Potency [5] 6.74 µM | Potency [9] 4.65 µM

Clc1cccnc1
active: Potency [8] 35.6 µM
inactive: Potency [1] | Potency [2] | Potency [3] | Potency [4] | Potency [5] | Potency [6] | Potency [7] | Potency [9] | Potency [10]

CC(=O)OC1CCCCC1
inactive: Potency [1] | Potency [2] | Potency [3] | Potency [4] | Potency [5] | Potency [6] | Potency [7] | Potency [8] | Potency [9] | Potency [10]

CCCCCCCCCCCC(=O)N(CC)CC
inactive: Potency [1] | Potency [2] | Potency [3] | Potency [5] | Potency [6] | Potency [9] | Potency [10]
active: Potency [4] 21.7 µM | Potency [7] 50.2 µM

OCCC(O)CO (stereo not given)
inactive: Potency [1] | Potency [2] | Potency [3] | Potency [4] | Potency [5] | Potency [6] | Potency [7] | Potency [8] | Potency [9] | Potency [10]

CCCCCCCC(=O)OCC
inactive: Potency [1] | Potency [2] | Potency [3] | Potency [4] | Potency [5] | Potency [6] | Potency [7] | Potency [8] | Potency [9] | Potency [10]

CCCCN(C)C
inactive: Potency [1] | Potency [2] | Potency [3] | Potency [4] | Potency [5] | Potency [6] | Potency [7] | Potency [8] | Potency [9] | Potency [10]

CC(C)=CCCC(C)O (stereo not given)
inactive: Potency [1] | Potency [2] | Potency [3] | Potency [4] | Potency [5] | Potency [6] | Potency [7] | Potency [8] | Potency [9] | Potency [10]

Reference: PubChem BioAssay (Tox21)
